Test results as given in the supplement of paper PMC3545927.
The list shows a part of the results. How many sequences the whole screen found active is unknown.

Molecular target: furin, P09958
Experiment: furin cleavage Z-score vs untreated control; higher = more cleavage, active = 3.5 or more, inactive = 1 or less, 8 variable residues between constant flanks
Outline: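 Purified furin cleaved 8-mer peptides that were fused to a cDNA oligonucleotide and held on magnetic beads by their N-terminus. Each 0.01 ml reaction used a 1:10 enzyme:substrate ratio in 50 mM HEPES pH 7.5 with CaCl2 and NaCl and ran 7.5, 15 or 30 min. Released DNA was adapter-tagged by PCR and sequenced, and read counts gave abundance. The cleavage Z-score came from log counts against furin-free reactions, lowess-adjusted and scaled by median absolute deviation.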

Chain of furin, P09958 (P09958 whole entry): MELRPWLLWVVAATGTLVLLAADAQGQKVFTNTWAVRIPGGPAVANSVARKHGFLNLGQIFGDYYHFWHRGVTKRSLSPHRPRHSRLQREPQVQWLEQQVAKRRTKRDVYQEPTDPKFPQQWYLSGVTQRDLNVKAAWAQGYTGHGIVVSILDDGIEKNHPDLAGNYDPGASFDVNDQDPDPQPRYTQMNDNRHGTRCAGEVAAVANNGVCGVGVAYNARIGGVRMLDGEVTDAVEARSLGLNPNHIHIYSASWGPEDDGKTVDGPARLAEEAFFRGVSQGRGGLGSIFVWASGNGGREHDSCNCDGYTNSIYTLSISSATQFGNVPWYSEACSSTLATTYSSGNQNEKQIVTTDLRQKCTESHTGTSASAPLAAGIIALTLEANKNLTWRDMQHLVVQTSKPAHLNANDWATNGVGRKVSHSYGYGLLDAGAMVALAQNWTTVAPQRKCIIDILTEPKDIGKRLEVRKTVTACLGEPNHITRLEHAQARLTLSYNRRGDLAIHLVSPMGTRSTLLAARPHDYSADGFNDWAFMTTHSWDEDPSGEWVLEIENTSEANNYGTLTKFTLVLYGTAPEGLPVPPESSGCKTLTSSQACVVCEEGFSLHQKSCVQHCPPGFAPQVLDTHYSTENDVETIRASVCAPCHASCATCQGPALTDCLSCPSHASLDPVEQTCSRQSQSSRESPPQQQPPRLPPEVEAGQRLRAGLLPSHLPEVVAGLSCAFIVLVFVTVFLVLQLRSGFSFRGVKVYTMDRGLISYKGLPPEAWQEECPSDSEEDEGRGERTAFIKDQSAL

Row | Sequence | furin cleavage Z-score (7.5 min) | furin cleavage Z-score (15 min) | furin cleavage Z-score (30 min)
1 | CASTTSRSACAGNASASA [HC1390] | 0.133 (inactive) | -0.0614 (inactive) | -0.754 (inactive)
2 | CALAGLSTLPAGNASASA [HC1048] | 0.519 (inactive) | 1.63 | 0.445 (inactive)
3 | CALKATCTANAGNASASA [HC1266] | 0.615 (inactive) | 2.96 | 1.42
4 | CAKLFRVKRSAGNASASA [FS-1220] | 11.7 (active) | 10.7 (active) | 8.14 (active)
5 | CACWRRMKRSAGNASASA [FS-1113] | 9.77 (active) | 10.5 (active) | 7.93 (active)
6 | CARTGKVKRSAGNASASA [FS-497] | 10.7 (active) | 9.35 (active) | 8.07 (active)
7 | CAECYDAGCAAGNASASA [HC920] | -0.745 (inactive) | 0.00773 (inactive) | -0.466 (inactive)
8 | CAGCPLPPPKAGNASASA [HC1317] | 0.693 (inactive) | -0.374 (inactive) | -0.0504 (inactive)
9 | CAVVPRGVNLAGNASASA [TR7] | 1.05 | -0.803 (inactive) | 1.14
10 | CAMEERSQHLAGNASASA [HC10] | -0.0717 (inactive) | -0.428 (inactive) | 1.49
11 | CALYREFDEMAGNASASA [HC1011] | 0.989 (inactive) | 0.494 (inactive) | -1.47 (inactive)
12 | CAVSPRVKRPAGNASASA [FS-1104] | -1.44 (inactive) | -0.535 (inactive) | -0.559 (inactive)
13 | CALSPRPISYAGNASASA [HC737] | 0.872 (inactive) | 0.348 (inactive) | 0.915 (inactive)
14 | CALVHRVKRRAGNASASA [FS-274] | 13 (active) | 14.7 (active) | 10.7 (active)
15 | CAGDKELRTGAGNASASA [EK10] | -0.528 (inactive) | -3.59 (inactive) | -0.0871 (inactive)
16 | CALSPRTFHPAGNASASA [TR5] | -0.266 (inactive) | 0.174 (inactive) | -0.959 (inactive)
17 | CAGDKRVKRRAGNASASA [FS-159] | 8.54 (active) | 8.95 (active) | 8.22 (active)
18 | CAVSPTHYVPAGNASASA [HC1125] | 0.189 (inactive) | 0.58 (inactive) | -0.874 (inactive)
19 | CAGDSRVMRWAGNASASA [FS-591] | 0.599 (inactive) | -0.204 (inactive) | 0.578 (inactive)
20 | CALSPRVKRIAGNASASA [FS-687] | 8.46 (active) | 10.4 (active) | 8.69 (active)
21 | CAVSPRVKRRAGNASASA [FS-1105] | 6.42 (active) | 5.9 (active) | 5.56 (active)
22 | CALEVLFQGPAGNASASA [NG9] | -2.01 (inactive) | -0.768 (inactive) | -2.01 (inactive)
23 | CAEVVESTWVAGNASASA [HC133] | 0.708 (inactive) | -0.27 (inactive) | -1.67 (inactive)
24 | CADHMEECSQAGNASASA [HC1815] | -0.251 (inactive) | -0.239 (inactive) | -0.816 (inactive)

Row | Sequence | furin cleavage Z-score (7.5 min) | furin cleavage Z-score (15 min) | furin cleavage Z-score (30 min)
25 | CACRAAGLQDAGNASASA [HC1522] | -0.902 (inactive) | -1.39 (inactive) | -1.09 (inactive)
26 | CASTLCSAHLAGNASASA [HC2505] | 0.374 (inactive) | 0.0643 (inactive) | -1.17 (inactive)
27 | CARPRRSEKQAGNASASA [FS-1965] | 3.36 | 4.62 (active) | 3.66 (active)
28 | CARPRRGIIFAGNASASA [FS-3021] | 1.06 | 1.16 | 5.75 (active)
29 | CARDRRSPAEAGNASASA [FS-3152] | 10.2 (active) | 8.19 (active) | 8.7 (active)
30 | CAWYELTPAEAGNASASA [HC924] | -1.27 (inactive) | -1.36 (inactive) | 1.04
31 | CARIFRHSSVAGNASASA [FS-2949] | 1.97 | 0.695 (inactive) | 1.03
32 | CARPRRQGEVAGNASASA [FS-3023] | 0.519 (inactive) | 0.202 (inactive) | 0.396 (inactive)
33 | CARDLRGLAEAGNASASA [FS-2904] | -1.94 (inactive) | 0.23 (inactive) | 0.275 (inactive)
34 | CARIFRSIKQAGNASASA [FS-2148] | 0.0894 (inactive) | 2.91 | 5.31 (active)
35 | CARIFRSSDFAGNASASA [FS-2030] | 0.78 (inactive) | -0.809 (inactive) | 0.131 (inactive)
36 | CAAARALAHGAGNASASA [HC234] | 0.0166 (inactive) | -0.81 (inactive) | 0.0305 (inactive)
37 | CAEVPCHRPTAGNASASA [HC2418] | 0.387 (inactive) | -0.0389 (inactive) | 0.307 (inactive)
38 | CASTSCSAHLAGNASASA [HC2517] | 0.382 (inactive) | 1.16 | 0.668 (inactive)
39 | CAAEITGHVKAGNASASA [HC1177] | 0.655 (inactive) | 2.37 | 0.185 (inactive)
40 | CADARRSPDQAGNASASA [FS-2627] | -0.496 (inactive) | -1.36 (inactive) | -0.54 (inactive)
41 | CARPRRGSTAAGNASASA [FS-2743] | 0.592 (inactive) | 0.93 (inactive) | 0.391 (inactive)
42 | CARPRRSPAQAGNASASA [FS-1764] | 9.55 (active) | 11 (active) | 8.87 (active)
43 | CARPRRPASPAGNASASA [FS-2581] | 0.54 (inactive) | -0.0908 (inactive) | -2 (inactive)
44 | CARDLAVAVEAGNASASA [HC643] | 1.07 | -0.796 (inactive) | 1.14
45 | CARPRRSTSPAGNASASA [FS-3026] | 10.5 (active) | 9.5 (active) | 8.81 (active)
46 | CARPRRSSTQAGNASASA [FS-3025] | 6.4 (active) | 8.65 (active) | 6.89 (active)
47 | CARPRRRYYPAGNASASA [FS-1763] | 0.0891 (inactive) | 0.798 (inactive) | -1.17 (inactive)
48 | CARDRRQATEAGNASASA [FS-1692] | 3.4 | 4.98 (active) | 3.64 (active)
